For 21 compounds, Potency and outcome results are on record in PubChem BioAssay (Tox21).

Several values for one entry are separate records, joined by “and”; a condition that tells them apart may be missing. Equal entries are not always repeated. Results filed as inconclusive are left out. More than one record can exist for a structure, and the calls need not agree. Activity calls are given as the source filed them. Unless noted, calls come from the whole dose curve; as a rule, active = well fitted curve in the direction sought with a large enough effect in the repeat runs; inconclusive = weak or mixed curves; inactive = no such curve, though single readings can be large; an effect the other way counts as inactive or inconclusive.

A short description of assay [1]: qHTS assay for small molecule agonists of the p53 signaling pathway (AID 651631; calls by dose curve; note: nearly all actives have a fitted effect of over 15% in size; note: potency is the fitted concentration of half-maximal effect). The method in brief:
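HCT-116 cells carrying a beta-lactamase reporter under p53 response elements were dosed with compound for 16 h at 37 °C. LiveBLAzer B/G FRET substrate was then added for 2 h at room temperature, and fluorescence intensity was read to detect pathway agonism.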
Background: qHTS replaces the single test concentration by a dilution series.

A short description of assay [2]: qHTS assay for small molecules that induce genotoxicity in human embryonic kidney cells expressing luciferase-tagged ATAD5 (AID 651632). Note: nearly all actives have a fitted effect of over 15% in size. Note: potency is the fitted concentration of half-maximal effect. The method in brief: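 Cells were seeded at 2,000 per well, dosed with compound, and incubated 16 hr at 37C in 5% CO2. Luciferase activity was then quantified after a 30 min room-temperature incubation with Amplite.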
Assay [3] can be described thus: qHTS assay for small molecule agonists of the p53 signaling pathway - cell viability (AID 651633; calls by dose curve; note: nearly all actives have a fitted effect of over 30% in size; note: potency is the fitted concentration of half-maximal effect). The method in brief:
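p53RE-bla cells, seeded at 4,000 per well and rested 5 h at 37 C/5% CO2, received compounds in DMSO for 16 h at 37 C. CellTiter-Glo was then added, and luminescence was read after 30 min at room temperature to gauge cytotoxicity.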

A short description of assay [4]: qHTS assay for small molecules that induce genotoxicity in human embryonic kidney cells expressing luciferase-tagged ATAD5 - cell viability (AID 651634; calls by dose curve; note: nearly all actives have a fitted effect of over 25% in size; note: potency is the fitted concentration of half-maximal effect). The method in brief: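 Cells (HEK293T, luciferase-tagged ATAD5) are seeded at 2,000 per well, dosed with compound or DMSO vehicle, and incubated 15.5 hr at 37C and 5% CO2. CellTiter-Fluor is added for 30 min before fluorescence is measured.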

Assay [5] is described as follows: qHTS assay for small molecule disruptors of the mitochondrial membrane potential - cell viability (AID 720634; calls by dose curve;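 note: human HepG2 liver cancer cells; series mostly up to about 83 µM; nearly all actives have a fitted effect of over 20% in size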). The gist of the method: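 Cytotoxicity was measured by ATP quantitation in HepG2 wells that had first been treated with compound for 1 hr and stained with m-MPI dye; CellTiter-Glo incubation was 30 min at room temperature.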
Assay [6] is described as follows: qHTS assay to test for compound auto fluorescence at 590 nm (red) in HepG2 cells (AID 720674). The gist of the method: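 Compound auto-fluorescence is scored relative to Rose Bengal sodium, measured at 540/590 nm in live HepG2 cultures after 1 hr compound contact (37 C, 5% CO2).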
Assay [7] can be described thus: qHTS assay to test for compound auto fluorescence at 535 nm (green) in HepG2 cells (AID 720675).
The nature of assay [8]: qHTS assay to test for compound auto fluorescence at 460 nm (blue) in HEK293 cells (AID 720678). The method in brief: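 Triamterene serves as the blue fluorophore standard. Compound signal at 405/460 nm is read in HEK293 wells (2,000 cells, 10% dialyzed FBS) after overnight treatment at 37C.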
Assay [9] can be described thus: qHTS assay to test for compound auto fluorescence at 590 nm (red) in HEK293 cells (AID 720679). The method in brief: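 We plated HEK293 cells in 10% dialyzed FBS medium, let them adhere for 4-5 hr, then added 23 nL compound. Overnight at 37C and 5% CO2 preceded fluorescence measurement at 540/590nm.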

As for `COc1ccc([C@@H]2CC(=O)c3c(O)cc(O[C@@H]4O[C@H](CO[C@@H]5O[C@@H](C)[C@H](O)[C@@H](O)[C@H]5O)[C@@H](O)[C@H](O)[C@H]4O)cc3O2)cc1O`, the Potency entry in [1], in [2], in assay [3], in assay [4], in assay [5] and in assay [7] was “inactive” throughout. Also, the Potency result in [8] is “inactive”. The compound was called inactive in assay [6] and in assay [9].
Turning to `NCC1CCC(C(=O)O)CC1` (configuration not stated), the Potency entry in assay [1], in assay [2], in assay [3], in assay [4], in assay [5] and in [8] was “inactive” throughout. Moreover, the call in assay [6] and in assay [9] was inactive.
Take `CC(C)c1ncc([N+](=O)[O-])n1C`: the Potency result in [1], in assay [2], in [3], in assay [4], in assay [5] and in assay [7] was “inactive” in each case. Besides, the Potency result in assay [8] is “inactive”. Also, the compound was classed as inactive in assay [9].
For the compound `CCN(CC)C(=O)c1cccnc1`, the Potency result in assay [1], in [2], in [3], in [4], in [5] and in assay [8] was “inactive” in each case. Also, the outcome in assay [6] and in assay [9] was inactive.
With `COC(=O)C[C@](O)(CCCC(C)(C)O)C(=O)O[C@@H]1C(OC)=CC23CCCN2CCc2cc4c(cc2[C@H]13)OCO4` (some centres not stated), the Potency is 33.5 nM (active) in [1]; 26.6 nM (active) and 23.7 nM (active) in assay [4]. In addition, the Potency result in assay [2], in assay [3], in [5], in [7] and in assay [8] was “inactive” each time. Moreover, the outcome in [6] and in [9] was inactive.
For the compound `COc1cc([C@@H]2c3cc4c(cc3[C@@H](O[C@@H]3O[C@@H]5CO[C@@H](C)O[C@H]5[C@H](O)[C@H]3O)[C@H]3COC(=O)[C@H]23)OCO4)cc(OC)c1O`, in assay [1], the Potency was 1.88 µM (active) and 761 nM (active). Moreover, the Potency result in assay [2], in assay [3], in assay [4], in assay [5], in [7] and in [8] was “inactive” each time. Also, the outcome in assay [6] and in assay [9] was inactive.
For `COc1cc2c(cc1O)CCN[C@]21CS[C@@H]2c3c(OC(C)=O)c(C)c4c(c3[C@H](COC1=O)N1[C@@H]2[C@H]2c3c(cc(C)c(OC)c3O)C[C@@H]([C@@H]1O)N2C)OCO4`, the Potency is 8.4 nM (active) and 12.2 nM (active) in assay [1]; “inactive and 243 nM (active)” in assay [2]; 42.2 nM (active) in assay [4]. For the same compound, the Potency entry in assay [3], in assay [5], in assay [7] and in [8] was “inactive” throughout. Besides, the compound was called inactive in assay [6] and in [9].
Consider `NC(N)=NCC1COC2(CCCCC2)O1` (configuration not stated), for which the Potency result in assay [1], in assay [2], in assay [3], in assay [4], in assay [5] and in assay [8] was “inactive” each time. In addition, the call in assay [6] and in assay [9] was inactive.
With `CNC(=O)OCc1cccc(COC(=O)NC)n1`, the Potency result in assay [1], in assay [2], in [3], in assay [4], in assay [5] and in [7] was “inactive” each time. Further, the Potency result in assay [8] is “inactive”. Also, the result in assay [6] and in assay [9] was inactive.
Take `CC(=O)Nc1ccc(OC(C)=O)cc1`: the Potency result in assay [1], in [2], in assay [3], in [4], in assay [5] and in [8] was “inactive” each time. Besides, the result in [6] and in assay [9] was inactive.
Regarding `CC(=O)NC[C@H]1CN(c2ccc(N3CCOCC3)c(F)c2)C(=O)O1`, the Potency result in assay [1], in [2], in [3], in assay [4], in assay [5] and in assay [7] was “inactive” each time. The Potency result in assay [8] was “inactive”. Also, the compound was called inactive in assay [6] and in assay [9].
Turning to `C=C(Nc1ccc(OCC)cc1)Nc1ccc(OCC)cc1`, the Potency result in [1], in assay [2], in [3], in [4], in assay [5] and in [7] was “inactive” in each case. Further, in [8], the Potency entry is “inactive”. Moreover, the compound was classed as inactive in [6] and in assay [9].
Take `CC(=O)OCC(=O)[C@@]1(O)CC[C@H]2[C@@H]3C[C@H](C)C4=CC(=O)C=C[C@]4(C)[C@H]3[C@@H](O)C[C@@]21C`: the Potency result in assay [1], in assay [2], in [3], in [4], in assay [5] and in [7] was “inactive” throughout. Further, in assay [8], the Potency result is “inactive”. For the same compound, the call in assay [6] and in [9] was inactive.
As for `Cc1cc(Br)ccc1NC(=O)CCl`, the figures for the Potency in assay [1], in [3] and in assay [4] were 8630 nM (active), 43.3 µM (active) and 54500 nM (active), respectively. Further, the Potency entry in assay [2], in assay [5], in assay [7] and in assay [8] was “inactive” in each case. In [9], the outcome was inactive.
Take `Cc1cc(=O)c(C(=O)N[C@@H](C(=O)N[C@@H]2C(=O)N3C(C(=O)O)=C(CSc4nnnn4C)CS[C@H]23)c2ccc(O)cc2)c[nH]1`: the Potency entry in assay [1], in assay [2], in assay [3], in [4], in assay [5] and in assay [7] was “inactive” throughout. Moreover, in [8], the Potency entry is “inactive”. Besides, the call in assay [6] and in [9] was inactive.
Regarding `NC[C@H]1O[C@H](O[C@H]2[C@H](O)[C@@H](O[C@H]3O[C@H](CO)[C@@H](O)[C@H](N)[C@H]3O)[C@H](N)C[C@@H]2N)[C@H](N)C[C@@H]1O`, the Potency entry in assay [1], in assay [2], in assay [3], in [4], in assay [5] and in assay [7] was “inactive” each time. Besides, in assay [8], the Potency result is “inactive”. In addition, the result in assay [6] and in assay [9] was inactive.
As for `COC(=O)C(CN)c1c[nH]c2ccc(OC)cc12` (configuration not stated), the Potency entry in [1], in [2], in assay [3], in assay [4], in assay [5] and in assay [7] was “inactive” each time. Moreover, the Potency entry in assay [8] was “inactive”. Further, the compound was classed as inactive in assay [6] and in assay [9].
On to `CCc1cn([C@H]2C[C@H](O)[C@@H](CO)O2)c(=O)[nH]c1=O`, for which the Potency entry in assay [1], in assay [2], in assay [3], in assay [4], in assay [5] and in [7] was “inactive” each time. The Potency entry in assay [8] was “inactive”. In addition, the call in [9] was inactive.
Consider `C[S+](CC[C@H](N)C(=O)O)C[C@H]1O[C@@H](n2cnc3c(N)ncnc32)[C@H](O)[C@@H]1O` (some centres not stated), for which the Potency entry in [1], in assay [2], in assay [3], in [4], in assay [5] and in assay [7] was “inactive” each time. The Potency result in assay [8] is “inactive”. The result in assay [6] and in assay [9] was inactive.
Regarding `CN1C(C(=O)Nc2ccccn2)C(=O)c2sc(Cl)cc2S1(=O)=O` (configuration not stated), the Potency entry in assay [1], in assay [2], in assay [3], in [4], in assay [5] and in assay [7] was “inactive” throughout. Besides, the Potency result in [8] is “inactive”. Also, the compound was classed as inactive in assay [6] and in assay [9].
`CCc1ncnc2cc(OC)c(OC)cc12`: the Potency result in assay [1], in assay [2], in [3], in [4], in assay [5] and in [7] was “inactive” throughout. Moreover, the Potency entry in [8] was “inactive”. Further, the compound was called inactive in assay [6] and in [9].
